Our source for the outcome and AC50 values is PubChem BioAssay (EPA / NIEHS).

What is called AC50 is the concentration at which the activity in the assay is half-maximal.

Several values for one entry are separate records, joined by “and”; a condition that tells them apart may be missing. Identical values can stand only once. Inconclusive results are not listed. A structure can be active in one record and inactive in another. Activity calls are given as the source filed them. How the source made its calls: active means hit-call score of the fitted dose curve at least 0.9, where 1 is the maximum; inconclusive means response in the unintended direction; inactive means score below 0.9.

The experiment can be described thus: CCTE_Shafer_MEA_dev_active_electrodes_number: CCTE's Neural Network Formation Assay for Number of Active Electrodes, Shafer Lab (AID 2284040).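 On AC50: potency for loss of active electrodes versus DMSO so lower counts are hits.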 The method, then: CCTE_Shafer_MEA_dev assay is conducted using Axion Biosystems 48 well microelectrode array (MEA) plates and Maestro recording system. Each well of the MEA plate contains a grid of 16 microelectrodes embedded in the culture surface. Electrically active cells, such as neurons, can be cultured over the electrodes, and electrical activity in these cells can be recorded extracellularly. The spontaneous firing of neurons is captured from each electrode on a microsecond timescale providing both temporally and spatially precise data. […] The CCTE_Shafer_MEA_dev assay uses primary cultures of rat cortical neurons. Recordings are made on days post-plating 5, 7, 9 and 12. As these cultures mature over time, neural networks develop functional activity and form cohesive networks in which electrical activity can be highly coordinated. CCTE_Shafer_MEA_dev_active_electrodes_number is 1 of 19 assay components of the CCTE_Shafer_MEA_dev assay. It measures the number of electrodes in a well with a mean firing rate of at least 5 spikes (action potential firings) per minute during a recording in a microelectrode array (MEA) using Axion Biosystems Maestro 768 channel amplifier with the AxIS adaptive spike detector. To collapse across multiple recordings made on days post-plating 5, 7, 9 and 12, the trapezoidal area-under-the-curve of the component is calculated.Data from the assay component CCTE_Shafer_MEA_dev_active_electrodes_number was analyzed into 1 assay endpoint. This assay endpoint, CCTE_Shafer_MEA_dev_active_electrodes_number, was analyzed in the negative analysis fitting direction relative to DMSO as the negative control and baseline of activity. Using a type of functional reporter, gain or loss-of-signal activity can be used to understand electrical activity.
On the day prior to culture, each well was coated thoroughly with 150 uL of 0.05% polyethyleneimine (PEI, Sigma Cat P3143) in 50 mM HEPES (Sigma Cat H7523) at a pH of 8. The plate was incubated at 37C for one hour. PEI was rinsed out with 500 uL of sterile water three times. Plates were stored at 4C until the day of culture. This culture was plated at a seeding density of 1.5 x 10^5 cells/well on a 48-well MEA plate, prepared as described above. Cells were administered via a 25 uL media/laminin ([…]; Sigma Cat L2020-1MG) drop directly onto the microelectrode array, as adding the cells with the laminin results in better attachment than pre-coating with laminin. After 2 hours, an additional 475 uL of cortical media was added and the cells returned to the incubator. Exposure starts at day 0 of plating and is continued over twelve days of network development until the experiment is terminated. Cells are fed with fresh medium on DIV 5 and 9, following the recordings on those days. The entire volume of media in the well is exchanged and any vehicle or compound treatment is renewed. Complete details are found in OP-NHEERL/ISTD/SBB/TJS/2015-03-r0 (available on request, email shafer.tim@epa.gov). Measurement of the electrical activity is non-invasive, and recordings can be made from the same plate over multiple different days of the culture. In cortical neurons, this allows for the measurement of extracellular action potentials over the period during which networks form in the MEA plate.
In the case of `C#CCOC(=O)[C@@H](C)Oc1ccc(Oc2ncc(Cl)cc2F)cc1`, the molecule was called inactive.

For `COCCO`, the molecule was classed as inactive.

Turning to `O=C(O)c1ccccc1`, the outcome was inactive.

With `CCCN(CCC)C(=O)SCC`, the call was inactive.

For `S=C(S)NCCNC(=S)S.[Mn+2].[S-]C([S-])=NCCN=C([S-])[S-].[Zn+2]`, the molecule was classed as inactive and the concentration at half-maximal activity (AC50) is 7.52 µM (active).

In the case of `S=C([S-])NCCNC(=S)[S-].[Mn+2]`, the outcome was inactive.

Consider `OB(O)O`, for which the result was inactive.

Regarding `CCCCC(CC)CN1C(=O)C2C3C=CC(C3)C2C1=O` (stereo unspecified), the AC50 was 4.74 µM (active).

With `CCN(CC)C(=O)c1cccc(C)c1`, the AC50 is 19.5 µM (active).

For `CC1(C)C(C=C(Cl)Cl)C1C(=O)OCc1cccc(Oc2ccccc2)c1` (stereo unspecified), the half-maximal activity concentration (AC50) is 24.7 µM (active) and 10.1 µM (active).

In the case of `Oc1ccc(C(c2ccc(O)cc2)C(Cl)(Cl)Cl)cc1`, the AC50 was 4.06 µM (active).

For `CC(C)(c1ccc(O)cc1)c1ccc(O)cc1`, the AC50 was 15 µM (active) and the molecule was called inactive.

Turning to `Cc1nn(C)c(Oc2ccccc2)c1C=NOCc1ccc(C(=O)OC(C)(C)C)cc1`, the AC50 is 0.00264 µM (active).

For `CCCCOCCOCCOCc1cc2c(cc1CCC)OCO2`, the molecule was called inactive.
